Data on 40 molecules can be found in PubChem BioAssay (NCATS).

Results filed as inconclusive are left out. Where a call stands in place of a potency, no number is given. Values without a mark were called inactive. Activity calls are given as the source filed them. Calls come from the whole dose curve; as a rule, active = well fitted cell-killing curve with a large enough effect; inconclusive = small, poorly fitted or top-dose-only effect; inactive = flat fitted curve, though single readings scatter.
Potency is the fitted concentration of half-maximal effect.

The nature of this test: qHTS of pediatric cancer cell lines to identify multiple opportunities for drug repurposing: Primary screen for BT-12 cells (AID 1347101). Note: nearly all actives have a fitted effect of over 25% in size. The note with it: BT-12 viability, CellTiter-Glo luminescence, 48 h; series mostly up to 57.3 µM. From the text:
Drug repurposing or repositioning has been offered as a strategy for drug development in oncology programs. This approach has special potential for childhood cancers and other rare or orphan diseases, where the expected return on new drug development has been a disincentive to pharmaceuticals.
In this project we exploit the poly-pharmacology of drugs to discover new indications via phenotypic screening of a panel of 19 well-characterized cell lines derived from solid tumors seen in children and adolescents. The goal is to identify approved drugs with previously unrecognized anticancer properties that has the potential to reveal new mechanisms and biological processes involved in carcinogenesis or drug resistance. We employed a titration-based paradigm (quantitative high-throughput screening or qHTS), where all compounds were tested at multiple concentrations for their effect on cell viability. Concentration-response curves (CRCs) were derived directly from the primary screen, and both potency and efficacy values were used to identify compounds with robust bioactivity profiles. We screened the NIH Chemical Genomics Center (NCGC) Pharmaceutical Collection (NPC) and Mechanism Interrogation Plate (MIPE) small molecule collections of approved and investigational compounds against these cell lines; and measured metabolically active cells after 48 hours of compound treatment as a proxy for cell viability.
Assay Submitter: Nathalia J. Martinez, National Center for Advancing Translational Sciences, National Institutes of Health, Rockville, MD, USA; email: natalia.martinez@nih.gov
[1] Shen, M et al. Quantitative high-throughput phenotypic screening of pediatric cancer cell lines identifies multiple opportunities for drug repurposing. Oncotarget 2017 Dec 19;9(4):4758-4772. PMID 29435139.
The cells were obtained from University of North Carolina (UNC), Pediatric Preclinical Testing Program (PPT), and Coriell Institute (CI).
qHTS cell viability assay:
Cells were assayed in growth media at a density of 500-1,000 cells/well. Five microliters of cells were dispensed into 1,536-well, white, solid-bottom, TC-treated plates (Greiner Bio One) using a multidrop dispenser and incubated at 37 degrees C, 5% CO2, under a humidified atmosphere for 5 hours. Twenty-three nanoliters of compounds and controls (neutral control DMSO or positive control bortezomib at final concentration of 2.3 µM) were subsequently transferred by Kalypsys pintool. For primary screens, the MIPE collection was tested at 11-point dilutions (final concentrations range from 0.78 nM to 46 µM) and the NPC collection at 8-point dilutions (final concentrations range from 0.59 nM to 46 µM). Compounds tested in follow-up screens were assayed at 11-point dilutions. Cells were incubated for 48 hours, followed by addition of 3 µL of CellTiter-Glo (Promega). After a 15 min incubation at room temperature, samples were analyzed for luminescence intensity using a ViewLux High-throughput CCD imager equipped with clear filters.
On to `Nc1ncn([C@@H]2O[C@H](CO)[C@@H](O)[C@H]2O)c(=O)n1`, for which the Potency was 8.71 µM (active). As to `CCCCCN(CCCCC)C(=O)C(CCC(=O)O)NC(=O)c1ccc(Cl)c(Cl)c1` (stereo not given), the Potency result is “inactive”. For `Cc1ccc(Cl)c(Nc2ccccc2C(=O)O)c1Cl`, the Potency entry was “inactive”. Consider `CCCCNc1c(C(=O)OCC)c(C)nc2c1cnn2CC`, for which the Potency result is “inactive”. As for `Cc1cccc(C)c1NC(=O)C(C)N` (stereo not given), the Potency result is “inactive”. For the molecule `CCN(CC)CC(=O)Nc1c(C)cccc1C`, the Potency entry is “inactive”. In the case of `c1cnc(N2CCN(Cc3ccc4c(c3)OCO4)CC2)nc1`, the Potency result was “inactive”. On to `Nc1c2c(nc3ccccc13)CCCC2O` (stereo not given), for which the Potency entry is “inactive”. As to `COC(=O)[C@@H](N)Cc1ccc(O)c(O)c1`, the Potency result is “inactive”. `CCOC(=O)c1cnc2c(cnn2CC)c1NN=C(C)C`: the Potency entry was “inactive”. For the molecule `CCCN(CCC)CCc1cccc2c1CC(=O)N2`, the Potency result was “inactive”.

With `CN1C(=O)CC[C@H]1c1cccnc1`, the Potency result was “inactive”. For the molecule `CC(C(=O)O)c1ccc(CC2CCCC2=O)cc1` (stereo not given), the Potency entry was “inactive”. On the same count and under the same terms, under `O=c1[nH]c(=O)n([C@H]2C[C@H](O)[C@@H](CO)O2)cc1Br` stands “inactive”.

With `CC(=O)[C@]1(O)Cc2c(O)c3c(c(O)c2[C@@H](O[C@H]2C[C@H](N)[C@H](O)[C@H](C)O2)C1)C(=O)c1ccccc1C3=O`, the Potency is 0.55 µM (active). Take `C[C@H](CS)C(=O)N1CCC[C@H]1C(=O)O`: the Potency result was “inactive”.

For the molecule `CCN(Cc1ccncc1)C(=O)C(CO)c1ccccc1` (stereo not given), the Potency result was “inactive”. As for `CC(=O)OCC1=C(C(=O)O)N2C(=O)[C@@H](NC(=O)Cc3cccs3)[C@H]2SC1`, the Potency entry was “inactive”. Regarding `Cc1cc(C)c(/C=C2\C(=O)Nc3ccccc32)[nH]1`, the Potency entry was “inactive”.

As to `CC(C)(C)NCC(O)c1cc(O)cc(O)c1` (stereo not given), the Potency result was “inactive”. `NC(=O)c1cn(Cc2c(F)cccc2F)nn1`: the Potency result was “inactive”. For the molecule `CCn1ccnc1CC1COc2ccccc2O1` (stereo not given), the Potency result is “inactive”. For the molecule `OCCN1CCN(CCCN2c3ccccc3C=Cc3ccccc32)CC1`, the Potency result is “inactive”. For `CCN(CC)CCNC(=O)c1ccc(NC(C)=O)cc1`, the Potency entry is “inactive”. Take `FC(F)(F)c1ccccc1-n1ccnc1`: the Potency result is “inactive”. As to `O=C1NCN(c2ccccc2)C12CCN(CCCC(c1ccc(F)cc1)c1ccc(F)cc1)CC2`, the Potency is 13.8 µM (active).

As to `O=C(O)CP(=O)(O)O`, the Potency entry was “inactive”. For `CCc1c(C)[nH]c2c1C(=O)C(CN1CCOCC1)CC2` (stereo not given), the Potency entry was “inactive”. As to `CCN(CC)CCNC(=O)c1cc(S(C)(=O)=O)ccc1OC`, the Potency entry was “inactive”. For `NC/C=C/C(=O)O`, the Potency result is “inactive”. `O=C(O)CN(CCOCCOCCN(CC(=O)O)CC(=O)O)CC(=O)O`: the activity change, negative = cytotoxic is 8.07% [at 0.745 µM]. `CN(C)CCCN1c2ccccc2Sc2ccc(C(F)(F)F)cc21`: the Potency is 4.9 µM (active). For `CNCCC(Oc1ccccc1OC)c1ccccc1` (stereo not given), the Potency result was “inactive”.

Turning to `c1ccc2c(c1)CCCC2C1=NCCN1` (stereo not given), the Potency result is “inactive”.

Regarding `N[C@@H](COP(=O)(O)O)C(=O)O`, the Potency result was “inactive”. As to `CN1CCN(CC(=O)N2c3ccccc3C(=O)Nc3cccnc32)CC1`, the activity change, negative = cytotoxic was 5.59% [at 6.03 µM]. `CN(C)CCOC(=O)COc1ccc(Cl)cc1`: the Potency result was “inactive”. In the case of `COCCCC/C(=N\OCCN)c1ccc(C(F)(F)F)cc1`, the Potency result was “inactive”.

For the molecule `C[N+](C)(C)CCCCCCCCCC[N+](C)(C)C`, the Potency entry was “inactive”. With `NC(=O)N1c2ccccc2C=Cc2ccccc21`, the Potency entry is “inactive”.
